About 1,300 (0.39%) of roughly 330,000 compounds were called active.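 Rule for the calls: active = inhibition of 50% or more; inactive = inhibition below 50%.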 This excerpt belongs to a sample that is enriched for actives.

The nature of the test: blockers of yeast NLRP3/ASC/caspase-1 reporter – luminescence, uHTS, primary screen (AID 2825).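 Note: plate controls were induced DMSO wells for no effect and uninduced yeast grown without galactose for full effect.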 The settings on record: Yeast reconstituted NLRP3/ASC/caspase-1, beta-gal luminescence, 24 h; at 10 µM; hits give high values.
Turning to `O=C(NC1CCC(O)CC1)c1ccccc1OCc1ccc(F)cc1` (centres undefined), the inhibition (commonly the drop in the measured response relative to a control, in per cent) is 1.97% (inactive).
As to `Cc1ccc(-n2cnc3ncnc(-c4ccccc4)c32)cc1`, the inhibition is 7.02% (inactive).
As for `C=CCC1(CC=C)CCCN1C(=O)CC1C(=O)NCCN1Cc1ccccc1OC` (centres undefined), the figure is 4.65% (inactive); as for `CN=C1C=C/C(=N/N=c2\ccn(O)cc2C)C=C1C`, 57.6% (active); as for `Cc1cc(C)c(C#N)c(SCc2ccc3c(c2)OCO3)n1`, 7.1% (inactive).
Under `O=C(CN1C(=O)/C(=C\c2ccc(C(F)(F)F)cc2)Sc2ccccc21)NCc1ccco1` stands -3.88% (inactive); under `CN(C)S(=O)(=O)Oc1ccccc1C(=O)Nc1ccccc1Cl`, -4.11% (inactive).
As for `O=C(Nc1ccc(Oc2ccccc2)cc1)c1ccco1`, the figure is 50.8% (active); as for `Cc1ccc2nsnc2c1S(=O)(=O)N1CCCC1C(=O)O` (centres undefined), 14.6% (inactive).
In the case of `Cc1cccc(NC(=S)NC(=O)c2ccc(Br)o2)c1`, the inhibition is 57.6% (active).
As for `CCC(C)Sc1nc2c(cnn2-c2ccc(F)cc2)c(=O)[nH]1` (centres undefined), the figure is -8.33% (inactive); as for `O=C(CC(Cc1ccccc1)C(=O)O)NCCc1ccc2c(c1)OCO2` (centres undefined), 20.5% (inactive).
Consider `COc1cc(OC)c(C(=S)N2CCCC2)cc1OC`, for which the inhibition is 16% (inactive).
Under `O=C(NCC1CCCO1)c1ccc(S(=O)(=O)Nc2ccc(F)cc2)cc1` (centres undefined) stands 16.8% (inactive); under `CCN(CC)c1ccc(/C=N/NC(=O)c2cnccn2)c(O)c1`, 27.9% (inactive).
Under `O=C(CCNC(=O)c1ccccc1)NN=Cc1ccc(Br)o1` stands 20.8% (inactive); under `O=S(=O)(c1ccc(Cl)cc1)c1nc(-c2ccco2)oc1N1CCCCC1`, 22.9% (inactive); under `CCOc1ccc(C(O)Cc2nc3ccccc3n2C)cc1` (centres undefined), 32.1% (inactive).
As for `CN(C(=O)c1ccccn1)c1nnc(-c2ccccn2)s1`, the figure is 9.46% (inactive).
With `O=C1CSC(=S)N1c1ccc(Cl)c(Cl)c1`, the inhibition was 41.8% (inactive).
Take `Cn1nccc1/C=N\NC(=O)c1ccc(Cl)cc1`: the inhibition was 19.2% (inactive).
As for `COCCCNCCOCCOc1ccc(Cl)cc1Br`, the figure is 3.7% (inactive); as for `CCc1ccc(-c2nnn(Cc3nc4ccccc4s3)n2)cc1`, 31.8% (inactive).
Under `COc1cc(CNCc2ccc3c(c2)OCO3)c([N+](=O)[O-])cc1OC` stands 20.4% (inactive); under `Cc1nc2sc(C(c3ccco3)N3CCC4(CC3)OCCO4)c(O)n2n1` (centres undefined), 13.3% (inactive); under `COc1cc(C(=O)OCc2cc(=O)n3ccsc3n2)ccc1OC(C)C`, 16.3% (inactive).
Take `CCCCC(=O)Nc1ccccc1N1CCN(c2ccc(F)cc2)CC1`: the inhibition was 17.7% (inactive).
Under `Cc1sc2ncnc(Sc3nc4ccccc4s3)c2c1C` stands 6.48% (inactive); under `CCCSc1nc2sc3c(c2c(=O)n1-c1ccc(OC)cc1)CCN(C)C3`, 18.1% (inactive).
As for `Cc1cc(C)c(/C=C2\C(=O)Nc3ccccc32)[nH]1`, the figure is 55.4% (active); as for `CCn1c(=O)c(C(=O)NCc2ccc3c(c2)OCO3)c(O)c2ccccc21`, 17.1% (inactive); as for `Cc1ccc(OCc2nc(C#N)c(N3CCCC3)o2)cc1`, 63% (active).
As for `CN(C)c1ccnc2sc(C(=O)c3ccccc3)c(N)c12`, the inhibition is 64.4% (active).
Under `CC1(C)CCSC(/C=C/c2ccccc2)=N1` stands 85.7% (active).
Under `COCCNc1cc(-c2ccccc2)nc2cc(-c3cccc(F)c3)nn12` stands 32.2% (inactive); under `O=C(Cn1ccc2cc(S(=O)(=O)N3CCCC3)ccc21)NCc1ccccc1`, 11.6% (inactive); under `COCCN(C(=O)CC1CCCCC1)c1c(N)n(CC(C)C)c(=O)[nH]c1=O`, 6.27% (inactive).
Consider `COc1ccc(NC(=O)C2CCC(CNC(=O)[C@@H]3Cc4ccccc4CN3)CC2)cc1` (some centres undefined), for which the inhibition is -1.77% (inactive).
As for `O=C(c1cccc(S(=O)(=O)N2CCCC2)c1)N(Cc1ccco1)C1CCS(=O)(=O)C1` (centres undefined), the figure is 19.1% (inactive); as for `COc1cc(C(=O)N2CCN(C)CC2)cc(OC)c1OC`, 9.48% (inactive).
As for `N#Cc1nc(COc2ccc(Cl)cc2)oc1N1CCCC1`, the figure is 55.6% (active); as for `Cc1nc2nc(CSc3nc4ccccc4s3)cc(=O)n2[nH]1`, 1.14% (inactive); as for `COc1ccc(C2Nc3ccccc3C(=O)N2c2ccc(Cl)cc2)cc1Cn1cc([N+](=O)[O-])cn1` (centres undefined), 1.4% (inactive).
Under `CC(Sc1ccccc1F)C(=O)Nc1cccc(S(=O)(=O)N2CCOCC2)c1` (centres undefined) stands 6.56% (inactive); under `COc1ccc(OCC(=O)NCCS(=O)(=O)N2CCN(c3ccc(F)cc3)CC2)cc1`, 7.19% (inactive).
Take `CCN(CC)CCCSc1nc2ccccc2s1`: the inhibition is 15.5% (inactive).
Regarding `COCCNC(=O)CCCn1c(=O)c2ccccc2n(Cc2cccc([N+](=O)[O-])c2)c1=O`, the inhibition is -0.805% (inactive).
Under `COc1ccc(C(=O)c2c(C)c(CCC#N)n3ccccc23)c(OC)c1` stands 3.12% (inactive); under `CC(=O)O[C@H]1CC[C@@]2(C)[C@@H](CC[C@@H]3[C@@H]2CC[C@]2(C)[C@@H](C(C)(C)O)C[C@@H]32)C1`, 32.9% (inactive); under `COc1cccc(/C=N/Nc2cc(C)nc(-c3ccccc3O)n2)c1O`, 54.1% (active).
Take `CC(C)Cc1cc(C(=O)Nc2cc(Br)ccc2O)no1`: the inhibition is 29.5% (inactive).
On to `Cc1cc(C(=O)COc2ccc(Br)cc2F)c(C)n1C1CC1`, for which the inhibition was 58.4% (active).
Under `O=C(Nc1ccc(S(=O)(=O)N2CCCCC2)cc1)C1CCN(C(=O)c2ccc(F)cc2)CC1` stands 8.87% (inactive); under `COCCNC(=O)c1ccc2nc(Cc3ccc(OC)c(OC)c3)oc2c1`, 20.9% (inactive); under `CC(C)NS(=O)(=O)c1ccc(OCC(=O)NC2CCCCCC2)cc1`, 10.4% (inactive).
As for `Cc1ccc(CNC(=O)Cn2cnc(S(=O)(=O)N3CCCCC3)c2)o1`, the figure is 4.74% (inactive).
As for `Fc1ccccc1-c1cc2cc3c(cc2cn1)OCO3`, the figure is 57.2% (active).
Turning to `O=C(CC(O)(C(F)(F)F)C(F)(F)F)Nc1ccc(Cl)c(Cl)c1`, the inhibition is 78.6% (active).
As for `CCN(CC(=O)Nc1ccc(NC(C)=O)cc1)C(=O)CSC(=S)N1CCCC1`, the figure is 4.68% (inactive); as for `CCN(CC)C(=O)c1sc2nc(-c3ccccc3)ccc2c1N`, 20.7% (inactive).
Under `CC(C)n1c(CN2CCN(Cc3ccccc3)CC2)nc2ccccc21` stands 18.2% (inactive).
Under `NC(=O)N1CCCC1C(=O)Nc1ccc(Cl)c(Cl)c1` (centres undefined) stands -1.49% (inactive); under `C=CCn1c(SCC(N)=O)nnc1-c1cc2c(s1)CCC(CC)C2` (centres undefined), 4.35% (inactive).
`Cc1cc(Cl)nc(NC(=O)Nc2cccc(Cl)c2)n1`: the inhibition is 25.9% (inactive).
Under `O=C(O)C1CCCN1C1=NS(=O)(=O)c2ccccc21` (centres undefined) stands -1.91% (inactive).
As for `CCc1noc(C)c1C(=O)Nc1nc(-c2ccccc2)cs1`, the figure is 45.9% (inactive); as for `COc1ccc(NC(=O)CN(C)C(=O)Cc2coc3cc(C)c(C)cc23)cc1`, 17.5% (inactive).
As for `CCSc1nc2sc3c(c2c(=O)n1-c1ccc(C)cc1)CCN(C)C3`, the inhibition was 58.9% (active).
As for `Cc1ccc(NC(=O)O/N=C/c2cccc([N+](=O)[O-])c2)cc1`, the figure is 18.6% (inactive); as for `COc1cccc(C(=O)NC(=O)Nc2nc(C)cc(C(F)(F)F)n2)c1`, 6.49% (inactive); as for `C=CCN1C(=O)C(O)(CC(=O)c2ccc(Cl)cc2)c2ccccc21` (centres undefined), -10.4% (inactive).
On to `COc1cc(NC(=O)CN2C(=O)NC(C)(c3ccc(OC(F)F)cc3)C2=O)cc(OC)c1OC` (centres undefined), for which the inhibition was 11.2% (inactive).
Under `O=C(Nc1cccc(-c2nc3ncccc3o2)c1)c1ccco1` stands 18.2% (inactive).
As for `O=S(=O)(N1CCOCC1)N1CCN(c2ccccc2F)CC1`, the figure is 7.74% (inactive); as for `COCCN1CCn2c(nc3cc(NS(C)(=O)=O)ccc32)C1`, 10.9% (inactive).
As for `O=C(Nc1ccc2oc(-c3ccccc3F)nc2c1)c1ccco1`, the figure is 54.8% (active).
`Cc1onc(-c2ccccc2Cl)c1C(=O)OCc1nnc(-c2ccccc2)o1`: the inhibition is 27.8% (inactive).
Consider `S=C(Nc1cccc(Cl)c1)Nc1ccc2c(c1)OCCO2`, for which the inhibition is 15% (inactive).
As for `CN1CCN(C(=O)/C(=C\c2cccs2)NC(=O)c2cccs2)CC1`, the figure is 7.81% (inactive).
Under `COc1ccccc1OCc1nc2ccccc2s1` stands 59.6% (active); under `CCCCCCCCCCCC(=O)O`, 12.3% (inactive).
Under `Cc1ccccc1N1CCN(C2CCCN(C(=O)c3ocnc3C)C2)CC1` (centres undefined) stands 25.2% (inactive).
In the case of `CC1CCN(C(=S)NC(=O)c2ccccc2Br)CC1`, the inhibition is 15.7% (inactive).
Under `CCn1nc(C(=O)NNS(=O)(=O)c2cc(/C=C/C(=O)O)cc(OC)c2OC)c2ccccc2c1=O` stands -0.224% (inactive).
Under `CCc1cc(-c2n[nH]c(=S)n2CC(C)C)cs1` stands 29.7% (inactive); under `O=C(O)CC1=C(Nc2ccccc2)C(=O)N(c2ccccc2)C1c1ccc(Cl)cc1` (centres undefined), 15% (inactive).
As for `CC1CC2=C(CC1/C=N/NC(N)=S)C(C)(C)CCC2` (centres undefined), the figure is 68.6% (active).
On to `CCOc1ccc(-n2c(SCC(=O)OC)nc3sc4c(c3c2=O)CCN(C)C4)cc1`, for which the inhibition is -6.96% (inactive).
Under `Cc1c(C(=O)N2CCCc3ccccc32)oc2ccccc12` stands 51.5% (active).
Regarding `COCCNC(=S)N1CCN(C)CC1`, the inhibition was 5.02% (inactive).
Under `COc1cc(N2C(=O)c3ccccc3C2=O)c(Cl)cc1C(=O)OCC(=O)N1CCOCC1` stands -0.245% (inactive).
Under `O=C1C=CN2CCCC2CC1` (centres undefined) stands -5.59% (inactive); under `O=C(COC(=O)c1ccccc1SCC(=O)N1CCCC1)Nc1ccccc1OC(F)F`, 19.4% (inactive); under `Cc1c(Cl)c([N+](=O)[O-])nn1CCCC(=O)NC(C)c1ccccc1` (centres undefined), 7.95% (inactive).

(Values after PubChem BioAssay AID2825 (Sanford-Burnham Center for Chemical Genomics, 2010).)
